This is an account of results in PubChem BioAssay (Tox21).

Values without a mark were called inactive. Activity calls are given as the source filed them. Unless noted, calls follow the shape of the dose curve; as a rule, active = well fitted curve in the direction sought with a large enough effect in the repeat runs; inconclusive = weak or mixed curves; inactive = no such curve, though single readings can be large; an effect the other way counts as inactive or inconclusive.

Test [1] in a line: qHTS assay for small molecule disruptors of the mitochondrial membrane potential - cell viability (AID 720634; calls by dose curve;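 also: human HepG2 liver cancer cells; series mostly up to about 83 µM; nearly all actives have a fitted effect of over 20% in size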). Summed up:
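ATP-based luminescent viability readout (CellTiter-Glo, 30 min, room temperature) in HepG2 cells multiplexed with the m-MPI membrane potential dye; compound exposure lasted 1 hr at 37 C.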

A short description of test [2]: qHTS assay for small molecule disruptors of the mitochondrial membrane potential (AID 720635). Also: potency is read from the fitted curve at half-maximal effect. Summed up: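 HepG2 cells (2,000/well) attached overnight at 37C, then took compound for 1 hr at 37C, 5% CO2. Mito-MPS dye was added for 30 min; fluorescence was read at 490/535 nm (monomers) and 540/590 nm (aggregates).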
For orientation: In qHTS, concentration-response curves come from the screen itself.

Test [3] can be described thus: qHTS assay to test for compound auto fluorescence at 460 nm (blue) in HEK293 cells (AID 720678). The gist of the method:
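Blue-channel (Ex/Em 405/460 nm) intensity measured in HEK293 cultures after overnight compound exposure at 37C; signal expressed relative to triamterene. Cells plated 2,000 per well in 10% dialyzed FBS medium and allowed 4-5 hr to attach.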

Test [4] can be described thus: qHTS assay to test for compound auto fluorescence at 590 nm (red) in HEK293 cells (AID 720679). Summed up:
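Red-channel autofluorescence (Ex/Em 540/590 nm; Rose Bengal sodium reference) was measured after overnight 37C, 5% CO2 exposure of attached HEK293 cells, 2,000 per well in medium with 10% dialyzed FBS.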

Test [5] in a line: qHTS assay to test for compound auto fluorescence at 535 nm (green) in HEK293 cells (AID 720680).
The nature of test [6]: qHTS assay to test for compound auto fluorescence at 460 nm (blue) in HEK293 cell free culture (AID 720681). Summed up: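 Test compounds were pinned into cell-free culture medium (DMEM with 10% FBS) and fluorescence was read directly at Ex/Em 405/460 nm. Signals were expressed as fluorescence equivalents of triamterene, with DMSO vehicle as control.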
The nature of test [7]: qHTS assay to test for compound auto fluorescence at 535 nm (green) in HEK293 cell free culture (AID 720682). Summed up:
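Steps: dispense DMEM/10% FBS into empty wells; pin in compound or DMSO; measure fluorescence at 485/535 nm. Values are fluorescein equivalents.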

Test [8] can be described thus: qHTS assay to test for compound auto fluorescence at 590 nm (red) in HEK293 cell free culture (AID 720683). Summed up: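 Tox21 10K library compounds were pinned into cell-free DMEM with 10% FBS and fluorescence was read at excitation 540 nm. Activity is expressed as Rose Bengal sodium equivalency.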
Test [9] in a line: qHTS assay to test for compound auto fluorescence at 590 nm (red) in HepG2 cell free culture (AID 720684). Summed up: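 Ex 540 / Em 590 nm read of compound in cell-free MEM (10% FBS). Rose Bengal sodium reference.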
A short description of test [10]: qHTS assay to test for compound auto fluorescence at 460 nm (blue) in HepG2 cell free culture (AID 720685). The gist of the method: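 Cell-free plates of MEM plus 10% FBS received 23 nL compound or DMSO vehicle; blue-channel (405/460 nm) intensity scored against triamterene as reference fluorophore.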
Test [11] can be described thus: qHTS assay to test for compound auto fluorescence at 535 nm (green) in HepG2 cell free culture (AID 720686).
The nature of test [12]: qHTS assay to test for compound auto fluorescence at 460 nm (blue) in HepG2 cells (AID 720687). Summed up: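 Cells (2,000/well in MEM with 10% FBS) attached overnight at 37 C, then were exposed to compound or DMSO for 1 hr at 37 C, 5% CO2. Fluorescence read at Ex/Em 405/460 nm, expressed as triamterene-equivalent signal.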
Test [13] can be described thus: qHTS assay for small molecules that induce genotoxicity in human embryonic kidney cells expressing luciferase-tagged ATAD5 (AID 651632). Also: nearly all actives have a fitted effect of over 15% in size. Also: potency is read from the fitted curve at half-maximal effect. Summed up: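 Quantitative HTS in HEK293T expressing luciferase-tagged ATAD5, whose levels rise upon DNA damage. Exposure ran 16 hr at 37C and 5% CO2, with luminescence read 30 min after Amplite addition at room temperature.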
Test [14] is described as follows: qHTS assay for small molecules that induce genotoxicity in human embryonic kidney cells expressing luciferase-tagged ATAD5 - cell viability (AID 651634; calls by dose curve; also: nearly all actives have a fitted effect of over 25% in size). Summed up: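 After 15.5 hr incubation with compound at 37C, 5% CO2, HEK293T ATAD5-luciferase cells received CellTiter-Fluor reagent; fluorescence intensity was quantified following 30 min at 37C.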
The nature of test [15]: qHTS assay to test for compound auto fluorescence at 590 nm (red) in HepG2 cells (AID 720674). The gist of the method:
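Compound auto-fluorescence is scored relative to Rose Bengal sodium, measured at 540/590 nm in live HepG2 cultures after 1 hr compound contact (37 C, 5% CO2).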

Test [16] in a line: qHTS assay to test for compound auto fluorescence at 535 nm (green) in HepG2 cells (AID 720675).
Test [17] deals with Glucocorticoid receptor (Homo sapiens) (UniProt P04150). The test can be described thus: qHTS assay to identify small molecule agonists of the glucocorticoid receptor (GR) signaling pathway (AID 720691; active = well fitted activation curve with a large enough effect in the signal ratio in the repeat runs, not every such curve was filed as active; inconclusive = weak or mixed curves, or effect the other way; inactive = no such curve, though single readings can be large or run the other way; the % refers to the signal ratio; also: potency is read from the fitted curve at half-maximal effect). The gist of the method:
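Cells: GR-bla HeLa, endogenous GR with stably integrated GRE-beta-lactamase reporter. Treatment 18 h, 37 C, compounds delivered in DMSO. Detection via LiveBLAzer B/G FRET substrate, 2 h RT, fluorescence intensity.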

Test [18] in a line: qHTS assay for small molecule agonists of the p53 signaling pathway - cell viability (AID 651633; calls by dose curve;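 also: p53RE-bla HCT reporter cells with a stable beta-lactamase p53 reporter; series mostly up to about 83 µM; nearly all actives have a fitted effect of over 30% in size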). The gist of the method:
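p53RE-bla cells, seeded at 4,000 per well and rested 5 h at 37 C/5% CO2, received compounds in DMSO for 16 h at 37 C. CellTiter-Glo was then added, and luminescence was read after 30 min at room temperature to gauge cytotoxicity.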

Test [19] has as its target Glucocorticoid receptor (Homo sapiens) (UniProt P04150). Briefly: qHTS assay to identify small molecule antagonists of the glucocorticoid receptor (GR) signaling pathway (AID 720692; active = well fitted inhibition curve with a large enough effect in the signal ratio in the repeat runs, not every such curve was filed as active; inconclusive = weak or mixed curves, or effect the other way; inactive = no such curve, though single readings can be large or run the other way; the % refers to the signal ratio). The gist of the method: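 Quantitative HTS in antagonist format: HeLa cells expressing endogenous GR and a stably integrated GRE-bla reporter, stimulated with 5 nM dexamethasone (final) alongside test compounds for 18 h.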
% is scaled to controls: 0 for no effect and ±100 for the full control effect.

Chain of Glucocorticoid receptor (Homo sapiens) (P04150 whole entry, looked up): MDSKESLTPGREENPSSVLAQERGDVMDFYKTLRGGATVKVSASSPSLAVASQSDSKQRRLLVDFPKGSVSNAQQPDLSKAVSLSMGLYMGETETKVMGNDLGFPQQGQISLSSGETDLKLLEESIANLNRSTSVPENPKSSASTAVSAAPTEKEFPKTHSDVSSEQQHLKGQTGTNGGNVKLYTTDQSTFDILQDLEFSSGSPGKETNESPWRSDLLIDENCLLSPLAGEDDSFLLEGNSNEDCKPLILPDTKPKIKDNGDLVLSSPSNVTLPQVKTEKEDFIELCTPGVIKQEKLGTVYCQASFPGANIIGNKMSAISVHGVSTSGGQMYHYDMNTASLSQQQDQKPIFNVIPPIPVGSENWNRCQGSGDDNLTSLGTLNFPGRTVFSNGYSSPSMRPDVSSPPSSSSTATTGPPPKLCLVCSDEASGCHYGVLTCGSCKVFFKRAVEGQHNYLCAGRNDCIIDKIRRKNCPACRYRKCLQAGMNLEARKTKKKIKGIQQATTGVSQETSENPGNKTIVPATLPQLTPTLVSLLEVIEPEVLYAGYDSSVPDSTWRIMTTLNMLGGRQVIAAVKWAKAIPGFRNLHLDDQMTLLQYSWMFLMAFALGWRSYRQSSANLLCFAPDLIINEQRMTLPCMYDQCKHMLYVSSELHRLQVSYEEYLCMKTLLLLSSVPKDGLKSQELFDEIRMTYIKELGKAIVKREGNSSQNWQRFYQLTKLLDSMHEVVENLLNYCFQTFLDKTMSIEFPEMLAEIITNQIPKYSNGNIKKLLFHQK

Turning to `CC1(C)[C@H](C(=O)O)N2C(=O)C[C@H]2S1(=O)=O`, the Potency result in test [1], in test [2], in test [3], in test [6], in [10] and in [12] was “inactive” throughout. Further, the result in test [4], in test [5], in test [7], in [8], in test [9] and in test [11] was inactive.

For `c1ccc2sc(SN(C3CCCCC3)C3CCCCC3)nc2c1`, the Potency result in [13], in test [14], in test [3], in test [6], in [10] and in test [12] was “inactive” in each case. In addition, the call in [15], in [16], in test [4], in test [5], in test [7] and in [8] was inactive. In addition, the result in [9] and in test [11] was inactive.

Turning to `CCCCC(CC)COP(=O)(O)O` (stereo unspecified), the Potency entry in test [13], in test [14], in test [3], in test [6], in test [10] and in [12] was “inactive” throughout. Moreover, the Potency entry in test [17] was “inactive”. Also, the outcome in test [15], in [16], in test [4], in [5], in test [7] and in [8] was inactive. Also, the compound was classed as inactive in test [9] and in test [11].

For the compound `CC1(C)O[C@@H]2C[C@H]3[C@@H]4C[C@H](F)C5=CC(=O)C=C[C@]5(C)[C@H]4[C@@H](O)C[C@]3(C)[C@]2(C(=O)CO)O1`, the Potency entry in test [18], in test [14] and in test [1] was “inactive” each time. Also, the fluorescence, relative to Rose Bengal in [15] is 0.174% [at 18.6 µM]. Moreover, the fluorescence, % of fluorescein control is -0.107% [at 18.6 µM] in [16] and -0.129% [at 18.6 µM] in [11]. Besides, the fluorescence, % of triamterene in [3] is -0.229% [at 18.6 µM]. Further, the fluorescence, % of fluorescent control in test [4] was -0.713% [at 18.6 µM]; in test [6], -0.131% [at 18.6 µM]; in test [8], -0.673% [at 18.6 µM]; in [10], -0.0967% [at 18.6 µM]; in test [12] it was -0.0461% [at 18.6 µM]. Also, in [5], the fluorescence, % of fluorescein is -0.126% [at 18.6 µM]. For the same compound, the activity change in test [7] is -0.178% [at 18.6 µM]. For the same compound, the fluorescence, % of Rose Bengal in test [9] is -0.32% [at 18.6 µM]. Moreover, the Potency in [17] was 1.29 µM [inconclusive] (active).

On to `CC(=O)N/N=C/c1ccc([N+](=O)[O-])o1`, for which the Potency result in [13], in test [14], in test [1], in test [3], in [6] and in [10] was “inactive” each time. The Potency result in [12] and in [17] was “inactive” each time. Also, the call in test [15], in test [16], in [4], in test [5], in test [7] and in test [8] was inactive. Moreover, the outcome in test [9] and in test [11] was inactive.

With `O=C1c2ccccc2C(=O)C1c1nc2ccccc2c(Br)c1O`, the Potency entry in test [18], in test [14], in [1], in [3], in [6] and in [10] was “inactive” in each case. For the same compound, the Potency entry in test [12], in test [17] and in [19] was “inactive” in each case. For the same compound, the Potency in test [2] was 21.7 µM (active). The compound was classed as inactive in [15], in test [16], in [4], in test [5], in [7] and in test [8]. The compound was classed as inactive in test [9] and in test [11].

`Cc1ccc2c(Br)cc(Br)c(O)c2n1`: the Potency in test [13] and in [2] was 23.7 µM (active) in each case. Moreover, the Potency result in test [1], in test [3], in test [6], in test [10] and in test [12] was “inactive” in each case. For the same compound, the result in [15], in [16], in test [4], in test [5], in [7] and in test [8] was inactive. The result in test [9] was inactive.

Take `CC(=O)NC1(c2cccc(F)c2)CCN(CC[C@@]2(c3ccc(Cl)c(Cl)c3)CN(c3ccccc3)C(=O)CO2)CC1`: the Potency entry in test [13], in [1], in test [3], in test [6], in [10] and in test [12] was “inactive” each time. Besides, the outcome in test [15], in [4], in test [5], in test [7] and in test [9] was inactive.

Turning to `Brc1cc(Br)c(Oc2cc(Br)c(Br)cc2Br)cc1Br`, the Potency result in test [13], in test [14], in [1], in [3], in test [6] and in test [10] was “inactive” in each case. Also, the Potency entry in test [12] is “inactive”. Moreover, the compound was classed as inactive in [5], in test [7], in [9] and in [11].

With `CCOC(=O)OC(C)OC(=O)[C@@H]1N2C(=O)[C@@H](NC(=O)[C@H](N)c3ccccc3)[C@H]2SC1(C)C` (stereo partly specified), the Potency entry in test [13], in test [14] and in test [1] was “inactive” each time. Further, the fluorescence, relative to Rose Bengal in test [15] was -0.696% [at 18.6 µM]. Further, the fluorescence, % of fluorescein control in test [16] was 0.0265% [at 18.6 µM]; in test [11] it was 0.112% [at 18.6 µM]. Further, the fluorescence, % of triamterene in [3] is 0.659% [at 18.6 µM]. Also, the fluorescence, % of fluorescent control in test [4] was 0.375% [at 18.6 µM]; in [6], 0.602% [at 18.6 µM]; in test [8] it was -0.265% [at 18.6 µM]; in test [10], 0.443% [at 18.6 µM]; in [12], 0.278% [at 18.6 µM]. The fluorescence, % of fluorescein in test [5] is 0.0714% [at 18.6 µM]. In [7], the activity change is -0.0186% [at 18.6 µM]. Further, in test [9], the fluorescence, % of Rose Bengal was 0.701% [at 18.6 µM].

As for `C=CCc1ccccc1OCC(O)CNC(C)C` (stereo unspecified), the Potency result in [18], in test [14], in test [1], in test [3], in test [6] and in test [10] was “inactive” each time. For the same compound, the Potency entry in test [12] was “inactive”. Further, the compound was classed as inactive in test [15], in [16], in test [4], in test [5], in test [7] and in test [8]. The compound was called inactive in test [9].
